The term ΔTm denotes the change in melting temperature against a reference sample.

Settings in all cases: Compound concentration 20.0 uM, Protein concentration 2.0 uM, Result type QC Liability
The target in experiment [1] is Tyrosine-protein kinase ABL1 (Homo sapiens) (UniProt P00519).
Experiment [2] has as its target Cyclin-dependent kinase 2 (Homo sapiens) (UniProt P24941).
For experiment [3], the target named is Casein kinase I isoform delta (Homo sapiens) (UniProt P48730).
In experiment [4] the target is Glycogen synthase kinase-3 beta (Homo sapiens) (UniProt P49841).
Glycogen synthase kinase-3 beta (Homo sapiens), sequence (P49841 whole entry, looked up): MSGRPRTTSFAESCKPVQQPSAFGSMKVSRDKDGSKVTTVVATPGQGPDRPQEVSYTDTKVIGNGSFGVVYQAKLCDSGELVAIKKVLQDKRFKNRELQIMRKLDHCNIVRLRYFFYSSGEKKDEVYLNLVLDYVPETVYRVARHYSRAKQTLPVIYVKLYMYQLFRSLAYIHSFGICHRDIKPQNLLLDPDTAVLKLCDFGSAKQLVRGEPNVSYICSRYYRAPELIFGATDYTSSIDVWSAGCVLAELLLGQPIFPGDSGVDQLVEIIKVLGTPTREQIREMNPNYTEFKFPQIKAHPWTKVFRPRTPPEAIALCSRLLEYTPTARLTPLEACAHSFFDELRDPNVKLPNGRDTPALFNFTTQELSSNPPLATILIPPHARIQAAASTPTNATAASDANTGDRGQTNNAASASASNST
Experiment [5] deals with Mitogen-activated protein kinase 1 (Homo sapiens) (UniProt P28482).
Mitogen-activated protein kinase 1 (Homo sapiens), sequence (P28482 whole entry): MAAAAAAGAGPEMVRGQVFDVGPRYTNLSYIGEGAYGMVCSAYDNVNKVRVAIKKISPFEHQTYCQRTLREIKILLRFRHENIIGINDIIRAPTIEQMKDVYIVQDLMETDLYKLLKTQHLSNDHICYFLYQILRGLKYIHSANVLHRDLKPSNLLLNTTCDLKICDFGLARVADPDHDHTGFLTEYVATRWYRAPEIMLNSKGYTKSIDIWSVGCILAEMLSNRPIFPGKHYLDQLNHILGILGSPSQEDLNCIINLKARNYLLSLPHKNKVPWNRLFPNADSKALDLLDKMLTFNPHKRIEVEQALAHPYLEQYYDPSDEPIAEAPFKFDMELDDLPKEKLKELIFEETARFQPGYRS
The target in experiment [6] is T1, Aurora kinase A (Homo sapiens) (UniProt O14965).
T1 sequence (whole entry): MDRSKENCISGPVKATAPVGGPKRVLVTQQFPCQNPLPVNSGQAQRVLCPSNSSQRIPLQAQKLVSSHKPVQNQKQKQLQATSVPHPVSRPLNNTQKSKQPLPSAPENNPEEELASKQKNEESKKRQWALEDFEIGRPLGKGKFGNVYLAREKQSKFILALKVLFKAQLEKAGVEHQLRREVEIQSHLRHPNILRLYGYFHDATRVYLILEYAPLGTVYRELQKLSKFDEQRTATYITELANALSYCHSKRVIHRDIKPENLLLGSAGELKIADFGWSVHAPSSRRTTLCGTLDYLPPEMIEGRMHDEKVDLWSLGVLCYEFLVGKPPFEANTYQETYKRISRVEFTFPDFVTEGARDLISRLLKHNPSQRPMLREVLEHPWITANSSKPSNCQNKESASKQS

Experiment [7] concerns the target T2, Transcription intermediary factor 1-alpha (Homo sapiens) (UniProt O15164).
T2 sequence (whole entry): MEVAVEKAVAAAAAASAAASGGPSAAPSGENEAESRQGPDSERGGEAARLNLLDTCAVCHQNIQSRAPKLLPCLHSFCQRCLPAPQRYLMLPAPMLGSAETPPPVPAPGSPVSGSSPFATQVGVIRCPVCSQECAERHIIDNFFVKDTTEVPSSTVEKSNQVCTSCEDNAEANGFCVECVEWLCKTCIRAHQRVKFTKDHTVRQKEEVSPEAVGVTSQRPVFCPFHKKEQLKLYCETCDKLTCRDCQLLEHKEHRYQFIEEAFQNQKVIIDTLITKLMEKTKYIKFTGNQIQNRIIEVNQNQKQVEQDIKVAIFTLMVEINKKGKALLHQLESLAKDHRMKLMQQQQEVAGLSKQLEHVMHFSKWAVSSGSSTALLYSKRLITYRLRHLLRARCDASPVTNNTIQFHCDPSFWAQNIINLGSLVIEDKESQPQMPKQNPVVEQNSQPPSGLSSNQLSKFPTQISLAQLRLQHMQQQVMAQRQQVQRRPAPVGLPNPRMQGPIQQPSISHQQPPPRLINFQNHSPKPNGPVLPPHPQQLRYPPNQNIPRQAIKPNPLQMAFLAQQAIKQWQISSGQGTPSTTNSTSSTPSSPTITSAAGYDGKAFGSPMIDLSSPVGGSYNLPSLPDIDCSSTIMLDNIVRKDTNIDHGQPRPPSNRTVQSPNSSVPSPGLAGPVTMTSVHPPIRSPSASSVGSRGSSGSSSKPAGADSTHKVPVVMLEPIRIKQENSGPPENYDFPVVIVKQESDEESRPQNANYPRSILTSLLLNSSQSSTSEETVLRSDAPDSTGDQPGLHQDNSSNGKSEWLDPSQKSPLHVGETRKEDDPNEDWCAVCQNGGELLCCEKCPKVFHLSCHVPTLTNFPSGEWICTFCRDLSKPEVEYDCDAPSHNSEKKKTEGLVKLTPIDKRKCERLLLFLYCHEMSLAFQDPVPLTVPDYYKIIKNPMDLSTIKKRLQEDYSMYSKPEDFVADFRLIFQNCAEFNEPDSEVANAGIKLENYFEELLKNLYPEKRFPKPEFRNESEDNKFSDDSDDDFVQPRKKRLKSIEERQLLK

Casein kinase I isoform delta (Homo sapiens), sequence (P48730 whole entry, looked up, canonical isoform): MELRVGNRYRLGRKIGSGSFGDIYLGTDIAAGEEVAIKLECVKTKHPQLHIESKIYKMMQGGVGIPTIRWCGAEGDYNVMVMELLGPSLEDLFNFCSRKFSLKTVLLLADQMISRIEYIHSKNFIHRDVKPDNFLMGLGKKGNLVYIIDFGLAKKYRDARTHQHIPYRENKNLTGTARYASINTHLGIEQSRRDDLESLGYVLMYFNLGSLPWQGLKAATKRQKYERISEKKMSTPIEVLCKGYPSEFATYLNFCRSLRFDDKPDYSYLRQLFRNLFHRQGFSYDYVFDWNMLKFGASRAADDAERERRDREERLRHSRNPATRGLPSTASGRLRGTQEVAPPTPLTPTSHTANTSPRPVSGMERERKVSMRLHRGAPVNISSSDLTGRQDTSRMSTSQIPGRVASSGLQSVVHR
Tyrosine-protein kinase ABL1 (Homo sapiens), sequence (P00519 whole entry): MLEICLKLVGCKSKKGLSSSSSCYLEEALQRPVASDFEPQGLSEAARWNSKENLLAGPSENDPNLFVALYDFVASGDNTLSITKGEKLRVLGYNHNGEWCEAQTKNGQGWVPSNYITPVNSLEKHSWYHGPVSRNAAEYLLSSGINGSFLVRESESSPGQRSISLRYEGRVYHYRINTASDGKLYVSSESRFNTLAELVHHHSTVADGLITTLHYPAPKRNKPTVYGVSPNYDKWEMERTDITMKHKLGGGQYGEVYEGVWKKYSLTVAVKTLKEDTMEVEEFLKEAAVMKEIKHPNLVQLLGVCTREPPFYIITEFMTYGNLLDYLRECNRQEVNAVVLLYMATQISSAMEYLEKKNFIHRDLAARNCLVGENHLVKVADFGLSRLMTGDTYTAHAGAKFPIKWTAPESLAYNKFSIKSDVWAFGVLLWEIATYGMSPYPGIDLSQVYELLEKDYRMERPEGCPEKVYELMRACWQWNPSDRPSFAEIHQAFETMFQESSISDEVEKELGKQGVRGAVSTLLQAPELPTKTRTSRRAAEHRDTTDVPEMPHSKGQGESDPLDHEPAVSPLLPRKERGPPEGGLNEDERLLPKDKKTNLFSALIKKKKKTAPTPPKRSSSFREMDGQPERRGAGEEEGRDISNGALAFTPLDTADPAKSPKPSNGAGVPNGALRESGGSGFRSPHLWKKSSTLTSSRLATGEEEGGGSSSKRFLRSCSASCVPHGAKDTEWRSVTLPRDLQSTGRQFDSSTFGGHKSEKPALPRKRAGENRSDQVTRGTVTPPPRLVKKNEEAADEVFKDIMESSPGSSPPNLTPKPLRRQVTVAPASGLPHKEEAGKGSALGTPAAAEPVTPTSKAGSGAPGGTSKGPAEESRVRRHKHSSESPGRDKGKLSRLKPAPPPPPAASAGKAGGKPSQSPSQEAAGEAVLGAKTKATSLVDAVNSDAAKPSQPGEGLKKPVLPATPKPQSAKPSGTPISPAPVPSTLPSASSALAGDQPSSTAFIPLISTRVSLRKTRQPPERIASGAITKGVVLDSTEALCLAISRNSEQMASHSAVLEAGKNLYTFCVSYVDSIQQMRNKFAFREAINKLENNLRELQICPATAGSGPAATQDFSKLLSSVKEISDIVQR

In the case of `CNc1nc(-c2cc(C(=O)N3CCN(Cc4ccc(Cl)cc4)CC3)c(Cl)cn2)cs1`, the ΔTm in experiment [1] was -0.06 °C; in experiment [2], 0.89 °C; in experiment [3], 0.17 °C; in experiment [4], 0.59 °C; in experiment [5], 0.23 °C; in experiment [6], -0.18 °C. In addition, in experiment [7], the ΔTm was determined as 0.39 °C.

With `CO[C@@H](C)CN1CC[C@]2(C)c3cc(O)ccc3C[C@H]1C2(C)C`, the ΔTm in experiment [1] was 0.73 °C; in experiment [2], 0.61 °C; in experiment [3] it was 0.53 °C; in experiment [4], -0.14 °C; in experiment [5], 0.27 °C; in experiment [6], -0.25 °C. Also, in experiment [7], the ΔTm was 0.53 °C.

Turning to `N[C@H](C(=O)O)[C@@H]1CC(Cl)=NO1`, the ΔTm in experiment [1] is -0.08 °C; in experiment [2], 0.85 °C; in experiment [3], 0.22 °C; in experiment [4] it was 0.23 °C; in experiment [5], 0.14 °C; in experiment [6] it was -0.37 °C. Also, the ΔTm in experiment [7] was -0.82 °C.

With `O=C1CCC(N2Cc3cc(CNC(=O)C(F)(F)c4ccc(Cl)cc4)ccc3C2=O)C(=O)N1` (stereo not given), the ΔTm in experiment [1] is 0.53 °C; in experiment [2] it was 0.76 °C; in experiment [3], 0.06 °C; in experiment [4] it was 0.18 °C; in experiment [5], 0.34 °C; in experiment [6], -0.46 °C. The ΔTm in experiment [7] is -0.96 °C.

With `COc1nc2ccc([C@@](O)(c3ccc(Cl)cc3)c3cncn3C)cc2c(Cl)c1Cc1ccc(-n2cccn2)cc1`, the ΔTm in experiment [1] is -0.22 °C; in experiment [2] it was -0.1 °C; in experiment [3], -0.84 °C; in experiment [4] it was -1.9 °C; in experiment [5] it was -0.39 °C; in experiment [6], -0.59 °C. For the same molecule, in experiment [7], the ΔTm is -0.54 °C.

As to `C[C@]12CC[C@@H]3c4ccc(C(N)=O)cc4CC[C@H]3[C@@H]1CC=C2c1cncc(F)c1`, the ΔTm in experiment [1] was 0.15 °C; in experiment [2], -0.32 °C; in experiment [3] it was -4.77 °C; in experiment [4] it was 0 °C; in experiment [5], 0.35 °C; in experiment [6], 2.37 °C. For the same molecule, the ΔTm in experiment [7] came out at 0.2 °C.

For `C=C[C@@]12CCc3cc(O)ccc3[C@H]1CC[C@@]1(C)[C@H]2CC[C@@H]1O`, the ΔTm in experiment [1] turned out to be 0.27 °C; in experiment [2], 0.21 °C; in experiment [3], 0.08 °C; in experiment [4], 1.27 °C; in experiment [5], 0.21 °C; in experiment [6], 0 °C. In experiment [7], the ΔTm is -0.42 °C.

Turning to `CO[C@H](C)CN1CC[C@]2(C)c3cccc(O)c3C[C@H]1C2(C)C`, the ΔTm was 0.1 °C in experiment [1]; 0.52 °C in experiment [2]; 0.27 °C in experiment [3]; -0.29 °C in experiment [4]; -0.17 °C in experiment [5]; -0.21 °C in experiment [6]. Besides, in experiment [7], the ΔTm worked out at 0.19 °C.

For the molecule `C[C@@H](CO)CCC[C@@H](C)[C@H]1CC[C@H]2[C@@H]3CC=C4C[C@@H](O)CC[C@]4(C)[C@H]3CC[C@]12C`, the ΔTm is 0.11 °C in experiment [1]; 0.17 °C in experiment [2]; 0.59 °C in experiment [3]; -0.96 °C in experiment [4]; 0.35 °C in experiment [5]; -1.67 °C in experiment [6]. Besides, in experiment [7], the ΔTm was -3 °C.

Regarding `C=CC(=O)N1CCC[C@@H](n2nc(-c3ccc(Oc4ccccc4)cc3)c3c(N)ncnc32)C1`, the ΔTm in experiment [1] is 2.63 °C; in experiment [2] it was 0.83 °C; in experiment [3] it was 0.7 °C; in experiment [4], -1.96 °C; in experiment [5], -6.31 °C; in experiment [6] it was 6.21 °C. Further, the ΔTm in experiment [7] was -4.01 °C.

Take `Cc1nnc2n1-c1sc3c(c1C(c1ccccc1Cl)=NC2)C[C@@H](C(=O)N1CCOCC1)C3`: the ΔTm amounted to 0.78 °C in experiment [1]; 0.74 °C in experiment [2]; 0.17 °C in experiment [3]; 0.5 °C in experiment [4]; 0.3 °C in experiment [5]; 0.11 °C in experiment [6]. For the same molecule, in experiment [7], the thermal shift (ΔTm) is -0.75 °C.

Take `COc1ccc(-n2nc(C(F)(F)F)cc2-c2ccc(Cl)cc2)cc1`: the ΔTm is 0.2 °C in experiment [1]; 1.23 °C in experiment [2]; 0.03 °C in experiment [3]; -0.24 °C in experiment [4]; 0.69 °C in experiment [5]; -0.08 °C in experiment [6]. The ΔTm in experiment [7] was -0.34 °C.

In the case of `CNC(=O)c1cc(C(=O)NC2CC2)cn(Cc2ccccc2)c1=O`, the ΔTm in experiment [1] is 0.07 °C; in experiment [2] it was 0.96 °C; in experiment [3], -0.04 °C; in experiment [4], -0.41 °C; in experiment [5], 0.38 °C; in experiment [6] it was -0.78 °C. In experiment [7], the ΔTm was -0.29 °C.

Consider `C[C@H](CCC(=O)O)[C@H]1CC[C@H]2[C@@H]3[C@@H](O)C[C@@H]4C[C@H](O)CC[C@]4(C)[C@H]3CC[C@]12C`, for which the ΔTm in experiment [1] is 0.07 °C; in experiment [2], 0.52 °C; in experiment [3], 0.77 °C; in experiment [4], -0.56 °C; in experiment [5], 0.29 °C; in experiment [6] it was -1.74 °C. Moreover, in experiment [7], the ΔTm is -2.12 °C.

In the case of `CN(C(=O)CCOCCOCCOCCOCCNc1cccc2c1C(=O)N(C1CCC(=O)NC1=O)C2=O)[C@H]1CC[C@@]2(C)[C@@H](CC[C@@H]3[C@@H]2CC[C@]2(C)[C@@H](c4ccc5ccncc5c4)CC[C@@H]32)C1` (stereo not given in full), the ΔTm in experiment [1] is 1.62 °C; in experiment [2], 0.45 °C; in experiment [3] it was -6.92 °C; in experiment [4], 2.49 °C; in experiment [5], -1.53 °C; in experiment [6], -1.77 °C. In addition, the ΔTm in experiment [7] came out at 0 °C.

Consider `CN1CCN(C(=O)Cc2ccc(N/C(=C3\C(=O)Nc4cc(Cl)ccc43)c3ccccc3)cc2)CC1`, for which the ΔTm in experiment [1] was 8.52 °C; in experiment [2], 1.7 °C; in experiment [3], 1.29 °C; in experiment [4], 6.21 °C; in experiment [5] it was -0.19 °C; in experiment [6], 1.19 °C. Besides, the ΔTm in experiment [7] is -2.36 °C.

As for `CO[C@H](C)CN1CC[C@@]2(C)c3ccc(O)cc3C[C@@H]1C2(C)C`, the ΔTm was 0.21 °C in experiment [1]; -0.28 °C in experiment [2]; 0.29 °C in experiment [3]; -0.8 °C in experiment [4]; 0.34 °C in experiment [5]; 0.3 °C in experiment [6]. For the same molecule, in experiment [7], the ΔTm was determined as 0.33 °C.

For `Cc1nnc2n1-c1sc3c(c1C(c1ccccc1Cl)=NC2)C[C@H](C(=O)N1CCOCC1)C3`, the ΔTm in experiment [1] is 0.62 °C; in experiment [2] it was 0.85 °C; in experiment [3], 0.25 °C; in experiment [4], 0.26 °C; in experiment [5], 0.42 °C; in experiment [6], -0.08 °C. Further, the ΔTm in experiment [7] is -0.99 °C.

As for `CS(=O)(=O)c1ccc(-c2cnc(N)c(C(=O)Nc3ccccc3)n2)cc1`, the ΔTm is 0.67 °C in experiment [1]; 0.23 °C in experiment [2]; -0.19 °C in experiment [3]; 3.54 °C in experiment [4]; 0.38 °C in experiment [5]; 0.45 °C in experiment [6]. In experiment [7], the ΔTm is -1.74 °C.

In the case of `Cn1ncc(-c2nc(N[C@H]3CC[C@H](N)CC3)ncc2Cl)c1CC1CC1`, the ΔTm in experiment [1] amounted to 0.41 °C; in experiment [2], 12.7 °C; in experiment [3], 9.79 °C; in experiment [4], 9.59 °C; in experiment [5], 2.41 °C; in experiment [6], 2.45 °C. The ΔTm in experiment [7] was -3.6 °C.

Source of the values: ChEMBL document CHEMBL5308504, “Tm Shift (DSF) assay results for EUbOPEN Chemogenomics Library” (2023).
